Compound activity from PubChem BioAssay.
Shown are actives, neighbours in structure and some others; about 7.9% of the full set was active somewhere.
HCV inhibitor = HCV inhibition. Huh7.5.1 HCVcc-Cre infection, luciferase reporter, 44 h. Potency, µM (titrated, usually from 41.8 µM), for the others: top-dose activity change, negative = inhibition, usual class: inhibitors. hit rate 3.4% among 340,000; active means well fitted inhibition curve with a large enough effect; inconclusive means small, poorly fitted or top-dose-only effect, or another doubt; inactive means no such curve, though single readings can be large or run the other way; further: potency means the concentration at half of the fitted maximal effect
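Whole-lifecycle infectious HCVcc-Cre system; cells 1,000/well, compound then virus (~0.5 moi) added 4 h after plating, 44 h culture. Luciferase read 15 sec following 15 min substrate incubation, room temp.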
LASV entry inh = blocks Lassa virus binding to or entry into cells | Potency, µM (doses to about 37.9 µM), inactives show top-dose activity change, negative = inhibition, hits mostly inhibitors | AID 540256 | hit rate 1.2% among 300,000 | Lassa virus pseudotype entry inhibition, cell reporter; calls by dose curve; tested in HEK293 cells; further: potency means the concentration at half of the fitted maximal effect; nearly all actives have a fitted effect of over 50% in size
FMDV inh = foot and mouth disease virus antiviral activity. hit rate 1.2% among 410,000. FMDV antiviral cell-based qHTS. Potency, µM (doses to about 57.9 µM), for inactives: at the highest dose activity change, negative = inhibition, actives largely listed as inhibitors. AID 1159524; calls by dose curve; tested in HEK293T cells; further: read-out not given here; potency means the concentration at half of the fitted maximal effect; nearly all actives have a fitted effect of over 45% in size
HCMV inh = inhibitors of human cytomegalovirus | hit rate 4.5% among 410,000 | HFF cells, HCMV-luciferase reporter, 72 h; stronger effect = lower value | activity change, negative = inhibition, % at 57.5 µM; in the data active means activity change below about -60%; inconclusive means no clear call, values can overlap the other calls; inactive means above about -39%
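Compounds were evaluated in HFFs infected with an HCMV luciferase reporter virus (MOI 1 PFU/cell). Luciferase in lysates collected 72 h post infection served as the replication measure.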
MARV entry inh = Marburg virus entry inhibition | Marburg virus pseudotyped entry inhibition, cell reporter | Potency, µM (top dose mostly 37.8 µM), inactives show at the highest dose activity change, negative = inhibition, usual class: inhibitors | hit rate 1.8% among 300,000 | AID 540276; calls by dose curve; tested in HEK293 cells; further: potency means the concentration at half of the fitted maximal effect
* hit, by the source's call; ? = inconclusive; · = no result given; ! = not confirmed by another sample; [ ] = dose if it differs, or a comment. On the % scale 0 is the no-effect control and ±100 the full control effect.

SMILES | HCV inhibitor | LASV entry inh | FMDV inh | HCMV inh | MARV entry inh
O=[N+]([O-])c1cccc(NC(=S)Nc2nc(-c3ccccc3Cl)cs2)c1 | 8.91µM* | ? | -19.0% | · | ?
CCN(C(=O)CN1CC=C(c2ccccc2)CC1)c1c(N)n(Cc2ccccc2)c(=O)[nH]c1=O | -7.6% | ? | -5.6% | -61.8* | ?
O=C(Nc1cc(S(=O)(=O)Nc2ccc(Cl)cc2)ccc1N1CCCCC1)c1ccc(F)cc1 | 7.08µM* | ? | 26.2% | -64.5* | ?
CC(C)CN(C(=O)CN1CCCCCC1)c1c(N)n(CC(C)C)c(=O)[nH]c1=O | 11.0% | ? | 15.1% | 52.3 | 5.2%[46.1 µM]
O=C(CNC(=O)N1CC(=O)Nc2ccccc21)NCc1ccccc1Cl | 4.8% | · | -7.5% | -6.5 | ·
CCc1ccn2cc(-c3ccc4c(c3)OCO4)nc2c1 | ? | 0.891µM* | 8.91µM* | -77.8* | ?
COc1cc(C(=S)N2CCOCC2)ccc1OS(=O)(=O)c1ccc(NC(C)=O)cc1 | ? | ? | 12.6µM* | -72.9* | ?
Cc1cc(NC(=O)CSc2nc(-c3ccc(Cl)cc3)cs2)no1 | ? | -15.8% | -25.5% | -7.7 | ?
COc1cccc(-n2c(O)c(C=NCc3ccc4c(c3)OCO4)c(=O)[nH]c2=O)c1 | -11.4% | -4.2% | -15.9% | -105.0* | -1.6%
Cc1[nH]c2ccc(C(=O)NCCCN(C)C3CCCCC3)cc2c1C | -13.2% | 17.0%[46.1 µM] | -5.7% | -62.1* | ?
COC(=O)C1=C(C(=O)OC)SC2(S1)C(C(=O)OC)=C(C(=O)OC)SC1=C2c2cc(C)ccc2NC1(C)C | ? | ? | -27.7% | 11.6 | 1.3%
CCCNC(=O)c1cc2c(c(-c3cccc(-c4ccc(F)cc4)c3)n1)[C@H](CCO)N(S(=O)C(C)(C)C)C2 (stereo not given in full) | · | · | -22.1% | -15.9 | ·
COc1cc(/C=C2/SC(N)=NC2=O)ccc1Oc1ccc([N+](=O)[O-])cc1[N+](=O)[O-] | 9.9% | ? | -23.9% | -69.8* | ?
COc1ccc(/C=C/C(=O)O)cc1OC | 1.8% | -3.2% | 1.8% | · | 9.8%
COc1ccc(C(C)=O)cc1COC(=O)c1ccc2c(c1)OCO2 | -66.1% | -2.9% | -8.7% | 22.4 | ?
O=C(O)CSc1nc2sc3c(c2c(=O)n1-c1ccccc1)CCC3 | -4.9% | -12.8% | 9.5% | -24.5 | -1.3%[46.1 µM]
Fc1ccccc1Cn1cc(C(=S)N2CCOCC2)c2ccccc21 | -21.3% | · | 34.1% | -24.2 | ·
Cn1cc(C(=O)Nc2ccc(Cl)cc2)c(C(F)(F)F)n1 | -7.8% | · | 10.5% | ? | ·
COc1cccc(N2CCN(C(=O)CN3C(=O)NC(C)(c4ccc5ccccc5c4)C3=O)CC2)c1 (stereo not given) | 11.2µM* | ? | ? | ? | ?
COc1cccc(NC(=S)N(CCCN2CCOCC2)Cc2cn(C)c3ccccc23)c1 | ? | ? | 2.0% | -77.7* | ?
CCS(=O)(=O)Nc1cc(C(=O)N2CCCN(C=O)CC2)c2c(c1)nc(-c1ccccc1)n2C | · | · | 0.0% | · | ·
CC(Nc1cccc([N+](=O)[O-])c1)C(=O)Nc1ccc(S(=O)(=O)N2CCCC2)cc1 (stereo not given) | -4.5% | -1.2% | -11.1% | -20.6 | ?
O=C(CSc1nc(-c2ccc(Cl)cc2)cs1)Nc1cccc([N+](=O)[O-])c1 | 12.6µM* | · | 4.5% | -27.2 | ·
COc1ccc(-c2cn3cc(C(=O)NN)ccc3n2)cc1 | 3.2% | ? | 29.8% | -20.8 | ?
O=C(Nc1ccccc1)c1cccc(NC(=O)c2ccco2)c1 | -10.1% | -3.2%[46.1 µM] | -14.0% | 7.2 | -17.8%[46.1 µM]
SMILES | HCV inhibitor | LASV entry inh | FMDV inh | HCMV inh | MARV entry inh
Cc1ccc(C(=O)CSc2cnc3ccccc3n2)cc1C | -28.5% | ? | ? | -60.9* | 18.4µM*
Cc1ccc(O)c(NC(=O)c2nc3nc(C)cc(C(F)F)n3n2)c1 | · | ? | -9.3% | -31.5 | 14.9%[46.1 µM]
Cc1cc(SCC(=O)Nc2cccc(S(=O)(=O)N3CCOCC3)c2)nc2ccccc12 | 12.6µM* | · | -10.3% | -18.8 | ·
COc1ccc(Cl)cc1NC(=O)CN(C)C1CCCCC1 | ? | -16.5% | -26.5% | -31.5 | ?
COc1cc(CN2C[C@@H](CO)O[C@@H](n3cnc4c(N5CCOCC5)ncnc43)C2)cc(OC)c1OC | · | · | -24.8% | 14.3 | ·
N#CC1=C(SCC(=O)c2ccccc2)NC2=C(C(=O)CCC2)C1c1ccco1 (stereo not given) | 11.2µM* | ? | -11.9% | 106.1 | ?
CC[C@@H]1CCC[C@@H](O)[C@@H](C)C(=O)O[C@H](C)[C@@H](C)C/C=C(C)/C(OC)=C\C(=O)N(C)C([C@@H](C)CC)C(=O)N(C)[C@@H](C(C)C)C(=O)N(C)[C@@H](COC)C(=O)N2CCC[C@H]2C(=O)N(C)[C@@H](C(C)C)C(=O)N2CCC[C@H]2C(=O)O1 (stereo not given in full) | · | · | ? | -101.9* | ·
Cc1cc2nn(-c3cccc4ccccc34)nc2cc1N | 7.9% | 28.1% | 37.9% | 34.7 | ?
COc1ccc(C(C)=O)cc1COC(=O)c1ccc(S(=O)(=O)N(C)C)cc1 | -29.2% | · | -16.3% | 11.3 | ·
O=C(c1cccc(S(=O)(=O)N2CCCC2)c1)N1CCOCC1 | 9.6% | · | -1.9% | -18.6 | ·
Cc1cc(C(C)(C)C)ccc1OCCCCN1CCCC1 | 22.4µM* | ? | -0.8% | -29.9 | ?
CCOc1ccc(C(C)=O)cc1COC(=O)c1ccc2c(c1)NC(=O)CS2 | 3.55µM* | · | ? | -1.4 | ·
CN(C)C(=O)c1ccc(SC(=S)NCc2ccccc2)cc1 | · | · | 35.5µM* | -26.0 | ·
Cc1cc(Cl)ccc1NS(=O)(=O)c1c(C(=O)N2CCC(C)CC2)c(C)n(C)c1C | · | -16.6%[46.1 µM] | 47.3% | 1.4 | ·
COc1ccccc1NS(=O)(=O)c1ccc(C)c(C(=O)NCc2cccnc2)c1 | 3.6% | · | -4.6% | 54.6 | ·
Cc1cccc(N(C)S(=O)(=O)c2ccc(-c3cc(C)no3)s2)c1 | -21.9% | ? | 0.0% | -73.8*! | ·
CCOc1ccc2c(c1)c(=O)c(S(=O)(=O)c1ccccc1)cn2CC(=O)Nc1ccccc1OC | · | -21.8%[46.1 µM] | 16.8% | 50.4 | -16.2%[46.1 µM]
O=C(Cn1c(NCCCCl)nc2ccccc21)c1ccccc1 | -5.4% | · | -21.4% | -14.1 | ·
NC(=O)N=Nc1c(O)[nH]c2ccc([N+](=O)[O-])cc12 | 5.4% | · | -12.6% | -19.6 | ·
O=C(OCc1ccc(Br)cc1)c1cnc(Cl)c(Cl)c1 | 18.6% | · | 13.3% | -60.3* | -8.3%[46.1 µM]
Oc1ccc(Br)cc1-c1n[nH]c(=S)n1Cc1ccccc1 | 17.1% | 2.6%[46.1 µM] | -10.1% | -15.1 | 7.4%[46.1 µM]
Cc1cccc(-c2noc(-c3ccc(NCc4cccnc4)c([N+](=O)[O-])c3)n2)c1 | · | -16.3%[46.1 µM] | -12.3% | 37.9 | 11.0%[46.1 µM]
CNC(=S)N/N=C/c1cc(C)n(-c2ccc(Cl)c(Cl)c2)c1C | ? | ? | 0.0% | -68.3* | ?
CCN(c1cccc(C)c1)S(=O)(=O)c1ccc2c(c1)CCCN2C(C)=O | -14.3% | ? | -14.3% | ? | ?
CC(=O)Nc1cccc(NC=C(C#N)C#N)c1 | 4.3% | ? | -2.3% | -10.0 | -3.9%
O=S(=O)(c1ccccc1)N1CCC(c2noc3ccccc23)CC1 | · | · | · | -12.5 | ·
CCCc1c(C(=O)N/N=C/c2ccoc2)nnn1-c1nonc1N | · | · | 0.0% | -29.0 | ·
CCCNC(=O)c1cc2c(c(-c3cccc(-c4ccc(F)cc4)c3)n1)[C@@H](CCO)N(S(=O)C(C)(C)C)C2 (stereo not given in full) | · | · | ? | -95.8* | ·
